Data as given in PubChem BioAssay (NCI).
Compounds without any hit were thinned out: in the full panel of roughly 83,000, 20% have a hit.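 A percent growth of 40 corresponds to 60% growth inhibition; 0 means no net growth; -100 means all cells died. Active threshold: below 10.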 Values without a mark were called inactive. Activity calls are given as the source filed them.

Columns and labels:
Experiment in all cases: NCI-60 one-dose screen, 48 h (100 = growth as untreated, 0 = no growth, -100 = all killed)
Settings in all cases: 10 µM unless noted
NCI-H23 lung = system: NCI-H23 lung
NCI-H226 lung = system: NCI-H226 lung
NCI-H322M lung = system: NCI-H322M lung
HOP-62 NSCLC = system: HOP-62 NSCLC
NCI-H460 lung = system: NCI-H460 lung
HOP-92 NSCLC = system: HOP-92 NSCLC
NCI-H522 lung = system: NCI-H522 lung
786-0 renal = system: 786-0 renal
COLO 205 colon = system: COLO 205 colon
DU-145 prostate = system: DU-145 prostate
K-562 leukemia = system: K-562 leukemia
MALME-3M melanoma = system: MALME-3M melanoma
MDA-MB-231 breast = system: MDA-MB-231 breast
RXF 393 renal = system: RXF 393 renal
SF-268 CNS = system: SF-268 CNS
SF-295 CNS = system: SF-295 CNS
SF-539 CNS = system: SF-539 CNS
UACC-257 melanoma = system: UACC-257 melanoma
M14 melanoma = system: M14 melanoma
A549/ATCC NSCLC = system: A549/ATCC NSCLC

Row | Structure (SMILES) | growth (NCI-H23 lung) | growth (NCI-H226 lung) | growth (NCI-H322M lung) | growth (HOP-62 NSCLC) | growth (NCI-H460 lung) [%] | growth (HOP-92 NSCLC) | growth (NCI-H522 lung) | growth (786-0 renal) | growth (COLO 205 colon) | growth (DU-145 prostate) | growth (K-562 leukemia) | growth (MALME-3M melanoma) | growth (MDA-MB-231 breast) | growth (RXF 393 renal) | growth (SF-268 CNS) | growth (SF-295 CNS) | growth (SF-539 CNS) | growth (UACC-257 melanoma) | growth (M14 melanoma) | growth (A549/ATCC NSCLC)
1 | C=C(C)C1CCC2(C(=O)O)CCC3(C)C(CCC4C5(C)CCC(OC(=O)NCc6ccccc6)C(C)(C)C5CCC43C)C12 (stereo not given) | 32.3% | 44.8% | 59.3% | 48.4% | 29.4 | -4.47% (active) | -6.51% (active) | 44.8% | 13.7% | 56.2% | 28.5% | 72.1% | 53.6% | 60.2% | 65.4% | 41.9% | 53.5% | 29.3% | 45.6% | 
2 | Cn1c(=O)c(C#N)c(-c2ccco2)n2c(S(=O)(=O)Cc3ccccc3)nnc12 | 94.3% | 122% | 89.1% | 104% | 79.9 | 92.8% | 81.2% | 81.1% | 111% | 77% | 100% | 63.6% | 126% | 91% | 104% | 112% | 101% | 8.93% (active) | 57.6% | 
3 | O=C(Nc1ccc(Nc2ccncc2)cc1)c1ccc([N+](=O)[O-])cc1 | 81% | 91.1% | 90.4% | 61.7% | 77.5 | 51.1% | 52.6% | 56.7% | -50.3% (active) | 68.7% | 19.5% | 59.1% | 93.5% | 91.6% | 91.9% | 79.6% | 88.8% | 96.9% | 65.1% | 72.4%
4 | COc1ccc(-c2cc(-c3ccc(Cl)cc3)nc(SCCCCCCC(=O)NO)n2)cc1 | 8.94% (active) | 19.7% | 39.5% | 7.61% (active) | 14.9 | 23.7% | 10.4% | 27.4% | 35.6% | 24.6% | 20.1% | 11.7% | 45.8% | -0.367% (active) | 31.7% | 36.3% | 34.8% | 23% | 22.3% | 
5 | CCCCN(CCCC)CC(O)c1ccc(OCc2ccccc2)c2ccccc12 (stereo not given) | 61.2% | 104% | 90% | 109% | 83.1 | 76.6% | 23.7% | 84.6% | 87.9% | 89.6% | -4.85% (active) | 58.6% | 74.9% | 106% | 74.5% | 48.6% | 101% | 90.2% | 72.2% | 
6 | CNc1cc(C(=O)O)nc(NC)n1 | 100% | 98.8% | 95.7% | 103% | 99.2 | 87.1% | 97.1% | 105% | 105% | 103% | 101% | 95.6% | 93.1% | 96% | 100% | 100% | 94.6% | 94.4% | 92.7% | 
7 | Cc1cc(-c2ccc(N=Nc3c(S(=O)(=O)O)cc4cc(S(=O)(=O)O)cc(N)c4c3O)c(C)c2)ccc1N=Nc1cc(S(=O)(=O)O)c2ccccc2c1O | 92.2% | 90% | 86.5% | 93.8% | 107 | 89.6% | 101% | 104% | 110% | 112% | 98% | 89% | 92.4% | 107% | 95.6% | 103% | 88.4% | 97.7% | 101% | 97.2%
8 | O=C(N/N=C1\c2ccccc2-c2cccc(C(=O)O)c21)c1ccc(O)cc1 | 98.2% | 89.6% | 86.4% | 93.8% | 96.6 | 78.6% | 86.5% | 97.5% | 107% | 101% | 105% | 88.2% | 92.2% | 97.6% | 96.6% | 102% | 97.7% | 99.5% | 98% | 
9 | CCCCCn1sc(=O)n(Cc2ccc(CNC(=O)OCc3ccc4cccc(O)c4n3)cc2)c1=O | 25.1% | 21.9% | 41.8% | -0.186% (active) |  | -52.5% (active) | -49.1% (active) | -71% (active) | -45.2% (active) | -15% (active) | 3.39% (active) | -77.7% (active) | -62.5% (active) | -76.8% (active) | 27.6% | 31.1% | -69.6% (active) | 0.0301% (active) | -64.7% (active) | 20.6%
10 | C=C(C)[C@@H]1CC[C@]2(C)[C@H](CC[C@@H]3[C@@H]([C@@](C)(O)CCC=C(C)C)CC[C@]32C)[C@@]1(C)CCC(=O)O | -5.71% [100 µM] (active) | -41.5% [100 µM] (active) | -6.31% [100 µM] (active) | -61.4% [100 µM] (active) |  | -49.4% [100 µM] (active) | -13.6% [100 µM] (active) | 1.09% [100 µM] (active) | -69.5% [100 µM] (active) | 7.93% [100 µM] (active) | 11.6% [100 µM] | -39.6% [100 µM] (active) | -39.5% [100 µM] (active) | -69.2% [100 µM] (active) | -17.9% [100 µM] (active) | -59.9% [100 µM] (active) | -85.7% [100 µM] (active) | 28.9% [100 µM] | 2.42% [100 µM] (active) | 14.9% [100 µM]
11 | CC(C)C1=NOC(=O)C1=Cc1cn(-c2ccccc2)nc1-c1ccc(Cl)cc1 | 84.8% | 92.6% | 93.9% | 92.4% |  | 86.9% | 80.8% | 80.7% | 99.6% | 94.3% | 42.8% | 93.2% | 97% | 58.2% | 99.3% | 96.9% | 75.9% | 105% | 76.4% | 
12 | CC(C)CSc1ncnc2nc[nH]c12 | 94.7% | 85.2% | 103% | 95.9% |  | 68.8% | 88% | 93.8% | 101% | 100% | 102% | 104% | 98.3% | 92.3% | 91.5% | 103% | 88.4% | 98.4% | 98.4% | 103%
13 | Cc1c(Cn2cc(COc3ccc(Br)cc3)nn2)c(C)c(Cn2cc(COc3ccc(Br)cc3)nn2)c(C)c1Cn1cc(COc2ccc(Br)cc2)nn1 | 98.7% | 88.2% | 108% | 84% |  | 93.7% | -30.4% (active) | 95.2% | 84.6% | 104% | 103% | 89.1% | 89.7% | 102% | 97% | 89.6% | 96% | 80.2% | 97.7% | 83.4%
14 | CN(Cc1cccc(C(F)(F)F)c1)C(=O)[C@@H](CC(=O)N1CCC(N2CCCCC2)CC1)N1C(=O)[C@@H](N2C(=O)OC[C@@H]2c2ccccc2)[C@H]1/C=C/c1ccccc1 | 93.9% | 85.1% | 93.5% | 81.2% |  | 58.7% | 96.1% | 75.4% | 72.2% | 103% | 65.7% | 96.8% | 55.7% | 76.3% | 77.8% | 90.8% | 81.9% | 88.9% | 98.7% | 
15 | CCOc1ccc2sc(NS(=O)(=O)c3ccc(N)cc3)nc2c1 | 104% | 94.7% | 109% | 100% |  | 94% | 115% | 115% | 103% | 119% | 103% | 118% | 106% | 104% | 110% | 109% | 99.5% | 111% | 109% | 112%
